# Compound activity deposited in PubChem BioAssay by National Center for Advancing Translational Sciences (NCATS).
# Rows were chosen to be rich in hits. Some 19% of all compounds tested hit in one or more screens of this group.
# DT40 TDP1 no CPT: qHTS for Inhibitors of human tyrosyl-DNA phosphodiesterase 1 (TDP1): qHTS in cells in absence of CPT; DT40 Tdp1-/- hTDP1 cells, no CPT, ATP luminescence, 48 h; Potency, µM (highest dose often 46.2 µM), inactives show top-dose activity change, negative = growth inhibition, hits mostly inhibitors; hit rate 15% among 420,000; further: potency means the concentration at half of the fitted maximal effect; nearly all actives have a fitted effect of over 55% in size
#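 Camptothecin absent (DMSO only). Human TDP1-complemented DT40 knockout cells, 400 cells/well, 37 °C for minimum 48 hr; ATP measured via CellTiter-Glo, 30 min dark incubation, luminescence.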
# TDP1 inh: blocks human tyrosyl-DNA phosphodiesterase 1. Q9NUW8. recombinant TDP1, AlphaScreen DNA substrate cleavage. Potency, µM (doses to about 130 µM), inactives show at the top dose activity change, negative = inhibition, hits mostly inhibitors. hit rate 0.28% among 350,000. AID 485290; further: potency means the concentration at half of the fitted maximal effect; nearly all actives have a fitted effect of over 40% in size
# Target sequence (Q9NUW8 whole entry, looked up): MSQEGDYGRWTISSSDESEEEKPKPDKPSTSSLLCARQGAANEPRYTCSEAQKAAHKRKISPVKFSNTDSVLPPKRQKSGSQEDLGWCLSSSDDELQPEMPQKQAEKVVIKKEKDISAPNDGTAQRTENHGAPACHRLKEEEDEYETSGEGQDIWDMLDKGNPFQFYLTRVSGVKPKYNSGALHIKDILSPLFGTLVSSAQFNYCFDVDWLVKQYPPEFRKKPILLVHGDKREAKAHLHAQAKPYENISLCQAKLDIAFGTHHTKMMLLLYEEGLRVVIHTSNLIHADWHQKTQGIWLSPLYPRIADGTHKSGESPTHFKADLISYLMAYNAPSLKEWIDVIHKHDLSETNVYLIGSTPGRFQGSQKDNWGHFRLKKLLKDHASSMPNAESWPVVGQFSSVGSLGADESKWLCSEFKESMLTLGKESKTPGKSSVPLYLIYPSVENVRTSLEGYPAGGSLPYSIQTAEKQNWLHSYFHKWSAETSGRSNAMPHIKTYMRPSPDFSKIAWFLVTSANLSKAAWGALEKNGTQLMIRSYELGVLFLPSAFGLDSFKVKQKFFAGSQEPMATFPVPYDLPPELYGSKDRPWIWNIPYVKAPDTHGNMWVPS
#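 Compounds were preincubated with Tdp1 (1 nM final) for 15 min at room temperature before substrate (15 nM final) started a 5 min reaction; beads (10 ug/ml final) were then added for 10 min before AlphaScreen detection.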
# TDP1 cell CPT: DT40-hTDP1 cell growth loss with CPT | chicken DT40 Tdp1-/-;hTDP1 cells + 20 nM CPT, ATP luminescence, 48 h | Potency, µM (top dose mostly 46.2 µM), without a hit: top-dose activity change, negative = growth inhibition, most hits filed as inhibitors | hit rate 12% among 420,000 | AID 686979; further: potency means the concentration at half of the fitted maximal effect; nearly all actives have a fitted effect of over 55% in size
#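 Chicken DT40 Tdp1-/- cells complemented with human TDP1, 400 cells/well, exposed to compounds plus 20 nM camptothecin for at least 48 h at 37 C; viability read as ATP content by CellTiter-Glo luminescence.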
# IL1B secr inh: inflammasome signaling inhibition, IL-1 beta readout; THP-1 LPS/ATP IL-1B secretion, AlphaLISA, 16 h; stronger effect = lower value; activity change, % at 57.5 µM; hit rate 4.7% among 360,000; AID 743279; in the data active means activity change below about -50%; inconclusive means mostly about -30% to -49%
#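 THP-1 cells pretreated 1 hr with compounds (up to 57.5 uM final), then stimulated with LPS (250 ng/mL final) plus ATP (1.25 mM final); secreted IL-1B measured by AlphaLISA after 16 hr, decreased signal indicating inhibition.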
# Giardia kill: Giardia lamblia killing; Giardia lamblia trophozoite viability; activity change, % at 7.66 µM, hits read low; hit rate 0.15% among 340,000; AID 540267; in the data active means activity change below about -80%; inconclusive means between about -30% and that limit;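 further: parasites exposed to compound for two days anaerobically before the ATP read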
#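 Anaerobic 48 hrs incubation at 37 deg C of 100 trophozoites/well with test compounds; ATPLite 1-Step luminescence, 15-30 min RT, reports cellular ATP as viability.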
# ELG1 repair inh: inhibitors of ELG1-dependent DNA repair in HEK293T cells; Potency, µM (top dose mostly 46.1 µM), for inactives: top-dose activity change, negative = inhibition, usual class: inhibitors; HEK293T ELG1-luciferase reporter, luminescence, 16 h; DNA damage induced by 5-fluorouridine; AID 504467; hit rate 2.3% among 330,000; further: potency means the concentration at half of the fitted maximal effect; nearly all actives have a fitted effect of over 55% in size
#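 Step one: seed 2,000 cells per well. Step two: pin-transfer compound or DMSO alongside 5-fluorouridine. Step three: incubate 16 hr, 37 °C, 5% CO2. Step four: add ONE-Glo, wait 30 min, read luminescence.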
# * hit, by the source's call; i = inactive; ? = inconclusive; / = not tested or not shown; [ ] = dose if it differs, or a comment. Unless noted, the call rests on the fitted dose curve; in most records, active means well fitted curve in the direction sought with a large enough effect; inconclusive means small, poorly fitted or top-dose-only effect, or another doubt; inactive means no such curve, though single readings can be large; an effect the other way counts as inactive or inconclusive. On the % scale 0 is the no-effect control and ±100 the full control effect.
SMILES,DT40 TDP1 no CPT,TDP1 inh,TDP1 cell CPT,IL1B secr inh,Giardia kill,ELG1 repair inh
Cc1oc(-c2ccccc2Cl)nc1CN1CCCCC1CO (stereo not given),8%,4%,1%,-6,35,2%
O=C(C1CCCCC1)N1CCN=C1SCc1cccc([N+](=O)[O-])c1,?,6%,?,-94*,15,?
O=C(Nc1nc2c(s1)CCCC2)c1cccnc1,-17%,-5%,?,-12,31,?
COC(=O)C(C)N1C(=O)S/C(=C/c2cc(C)n(-c3ccccn3)c2C)C1=O (stereo not given),16µM*,4%,?,26,1,?
C=CC[C@H](CC(=O)N(CCO)Cc1ccccc1)C(=O)N[C@H](COC(=O)[C@H](CC=C)CC(=O)OC(C)(C)C)Cc1c[nH]c2ccccc12,?,5%,?,-60*,10,21µM*
O=c1/c(=C/c2ccco2)sc2n1CN(c1cccc(Br)c1)CN=2,-13%,4%,-16%,-50*,1,-8%
O=C(C[n+]1csc2ccccc21)c1cccc([N+](=O)[O-])c1,10µM*,/,11µM*,/,/,/
O=c1c2nnn(-c3ccccc3)c2ncn1C/C=C/c1ccccc1,26µM*,/,-25%,-4,-9,7%
CC(=O)N1c2ccc(S(=O)(=O)NCC3CCC(C(=O)NCc4ccccc4)CC3)cc2CC1C (stereo not given),-12%,5%,?,-3,-6,9%
CCn1cc(CNC(=O)c2cc(-c3ccccc3OC)nc3ccccc23)c(C)n1,15µM*,3%,?,-11,8,-18%
CCOc1ccc(-n2c(SCC(=O)NCC3CCCO3)nc3c([nH]c4ccccc43)c2=O)cc1 (stereo not given),-13%,4%,-17%,/,/,/
COc1ccc(CCNC(=O)C(=O)c2cn(CC(=O)N3CCCC3)c3ccccc23)cc1,21µM*,/,-13%,-9,/,/
O=S(=O)(N1CCN(c2nc(-c3cccs3)nc3ccccc23)CC1)C(F)(F)F,?,/,?,/,17,/
COc1cc(-c2nc3n(n2)C(c2ccc(F)cc2)C(C(N)=O)=C(C)N3)cc(OC)c1OC (stereo not given),?,/,-15%,/,/,/
CCCn1ncc(C(=O)NC2CCCN(Cc3ccc(Cl)cc3)C2)c1C (stereo not given),-26%,1%,?,?,8,-8%
CCN(CC)c1ccc(S(=O)(=O)N2CCOCC2)cc1NC(=O)Nc1ccccc1,21µM*,0%,?,13,20,?
COc1cc2c(cc1OC)C(C)N(C(=O)c1sc(-c3cnccn3)nc1C)CC2 (stereo not given),?,/,1%,-7,3,?
CN(CC(=O)Nc1cccc(C(F)(F)F)c1)S(=O)(=O)c1ccc2[nH]c3c(c2c1)CCCC3,?,4%,?,/,/,/
Cc1ccc(OCCCCn2nnc3sc4c(c3c2=O)CCCC4)cc1,-1%,-5%,-11%,/,/,/
CCOc1ccc(-n2ccnc2SCC(=O)Nc2cccc3ccccc23)cc1,?,8%,?,/,/,/
Cc1ccc(NC(=O)CN2C(=O)NC3(CCc4ccccc43)C2=O)cc1Cl (stereo not given),26µM*,2%,-25%,1,0,-1%
CCOC(=O)Cc1csc(NC(=O)COc2ccc(N(C)S(=O)(=O)c3cccs3)cc2)n1,29µM*,4%,?,-5,22,18µM*
C#CCOCCOCCOCCNc1nc(N2CCN(C(=O)[C@H](CCC(=O)O)n3cc(CN)nn3)CC2)nc(N2CCN(C(=O)[C@H](CCCN=C(N)N)n3cc(C(N)[C@@H](C)CC)nn3)CC2)n1 (stereo not given in full),6%,0%,3%,15,7,10%
CCOc1cc(/C=C(/C#N)C(=O)Nc2ccc(O)cc2)cc(Br)c1O,0.92µM*,3%,0.65µM*,33,7,8%
O=C(Nc1nc(-c2cccnc2)cs1)c1cccc([N+](=O)[O-])c1,23µM*,5%,-17%,-8,-2,?
SMILES,DT40 TDP1 no CPT,TDP1 inh,TDP1 cell CPT,IL1B secr inh,Giardia kill,ELG1 repair inh
COCCNc1nc(NCc2cccc(OC)c2)c2sccc2n1,18µM*,/,15µM*,-2,/,/
CC(C)OCC1CC(CC(=O)Nc2ccc([N+](=O)[O-])cc2)C(=O)O1 (stereo not given),-8%,-4%,2%,2,-7,4%
C=C[C@@H]1c2cccc(C)c2N(S(=O)(=O)c2ccc(C)cc2)[C@H](c2ccc(OC(C)=O)cc2)C1(C#N)C#N,?,-1%,?,8,22,-5%
Cc1ccccc1CC1(CO)CCCN(Cc2nc(-c3cccs3)oc2C)C1 (stereo not given),21µM*,8%,?,-4,0,-6%
CC(Oc1ccc(Cl)cc1Cl)C(=O)Nc1cccc(O)c1 (stereo not given),0%,5%,-16%,-11,6,?
COC(=O)c1sccc1S(=O)(=O)N1CCN(c2ccccc2OC)CC1,?,8%,-26%,/,/,/
Cc1ccc(CN2C(=O)C(O)(CC(=O)c3ccc(C)cc3)c3ccccc32)cc1 (stereo not given),2.6µM*,/,5.8µM*,/,/,/
O=C1/C(=C/c2ccccc2)Oc2cc(OC(=O)N3CCOCC3)ccc21,?,3%,?,-68*,-27,?
COCCn1c(C2CCCCC2)nc2sc3ccccc3c(=O)c2c1=O,23µM*,3%,?,-13,-8,-5%
COC(=O)c1ccc(NC(=O)CCN2C(=O)C3C4CCC(C4)C3C2=O)cc1 (stereo not given),-21%,4%[56.1 µM],-4%,2,-7,-7%
CN1CCN(c2nc(-c3ccc(Br)cc3)nnc2-c2ccccc2)CC1,12µM*,6%,16µM*,-58*,-5,?
NCC12CC3CC(C1)CC(c1ccc(Br)cc1)(C3)C2,15µM*,/,21µM*,-77*,-12,4%
CCOc1cc(C(=O)Nc2ccc(C(=O)NCCN(CC)CC)cc2)ccc1OCC(=O)N1CCOCC1,-17%,2%,0%,18,2,14%
Cc1nc(C)c(-c2ccc(SCC(=O)Nc3ccc(F)cc3F)nn2)s1,?,3%,?,0,3,18µM*
N#Cc1cc([N+](=O)[O-])ccc1NC(=O)COC(=O)C1CC2CCCC(C1)C2=O (stereo not given),?,/,-10%,-14,-3,9.2µM*
CCOc1ccccc1C(=O)NCCNC(=O)c1ccccc1OCC,-25%,/,-17%,31,-11,/
